Source: the supplement of paper PMC11732987, “Enantioselective OTUD7B fragment discovery through chemoproteomics screening and high-throughput optimisation” (Communications Chemistry, 2025)

Key:
Assay in all cases: log2 ratio of Biotin-Ahx-Ub-VS probe labelling (fragment/DMSO); higher = less target engagement (more negative = stronger competition), active = hit call of the paper (q ≤ 0.05, log2 ratio ≤ -1)
Conditions in all cases: compound concentration: 200 uM; treatment time: 3 h
USP19 = target: T1, USP19 (UniProt O94966)
T1 sequence (whole entry): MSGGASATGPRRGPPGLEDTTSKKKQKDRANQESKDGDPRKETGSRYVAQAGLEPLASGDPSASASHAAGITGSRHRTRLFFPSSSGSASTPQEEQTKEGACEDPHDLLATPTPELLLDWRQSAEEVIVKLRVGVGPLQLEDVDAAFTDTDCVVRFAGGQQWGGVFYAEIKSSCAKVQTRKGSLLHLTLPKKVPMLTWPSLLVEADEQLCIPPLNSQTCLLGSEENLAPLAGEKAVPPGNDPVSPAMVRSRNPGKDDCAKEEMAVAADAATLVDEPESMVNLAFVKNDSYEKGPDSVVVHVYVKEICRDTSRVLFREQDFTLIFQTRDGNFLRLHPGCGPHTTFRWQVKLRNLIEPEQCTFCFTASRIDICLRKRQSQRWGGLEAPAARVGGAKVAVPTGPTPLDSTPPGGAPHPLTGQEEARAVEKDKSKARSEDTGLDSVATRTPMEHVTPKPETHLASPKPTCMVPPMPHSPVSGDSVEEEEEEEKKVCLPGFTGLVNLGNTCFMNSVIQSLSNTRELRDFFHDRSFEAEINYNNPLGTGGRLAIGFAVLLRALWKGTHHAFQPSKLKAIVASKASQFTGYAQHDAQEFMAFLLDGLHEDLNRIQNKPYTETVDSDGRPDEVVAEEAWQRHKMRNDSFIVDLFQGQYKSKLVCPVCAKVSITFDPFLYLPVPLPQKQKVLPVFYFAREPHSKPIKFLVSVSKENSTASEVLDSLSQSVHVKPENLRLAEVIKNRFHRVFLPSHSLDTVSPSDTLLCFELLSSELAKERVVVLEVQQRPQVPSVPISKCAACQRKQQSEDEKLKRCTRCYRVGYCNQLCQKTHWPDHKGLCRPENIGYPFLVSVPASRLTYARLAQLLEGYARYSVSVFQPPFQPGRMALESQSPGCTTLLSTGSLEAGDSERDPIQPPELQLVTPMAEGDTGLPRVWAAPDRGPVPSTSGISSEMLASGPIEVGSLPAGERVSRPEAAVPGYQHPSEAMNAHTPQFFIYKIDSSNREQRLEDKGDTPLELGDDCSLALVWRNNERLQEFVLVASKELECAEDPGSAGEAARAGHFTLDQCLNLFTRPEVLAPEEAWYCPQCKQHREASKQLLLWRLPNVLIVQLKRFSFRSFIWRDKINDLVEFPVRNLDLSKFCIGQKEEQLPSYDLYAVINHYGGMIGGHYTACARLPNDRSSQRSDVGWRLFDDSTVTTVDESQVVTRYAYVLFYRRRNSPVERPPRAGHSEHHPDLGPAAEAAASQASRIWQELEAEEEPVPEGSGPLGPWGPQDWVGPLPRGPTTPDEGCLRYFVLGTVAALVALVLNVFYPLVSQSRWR
Summary of the method: (§1)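 Labelled DUBs were enriched with NeutrAvidin, digested with LysC and trypsin, and run by diaPASEF LC-MS/MS. The labelling used Biotin-Ahx-Ub-VS at 0.5 µM final for 1 h on HEK293T lysate (495 µg per sample) previously treated in triplicate with fragment at 200 µM or vehicle for 3 h. Values are average log2 fragment/vehicle ratios by unpaired t-test on global-median-normalised Spectronaut quantities of proteins with ≥2 unique peptides.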

USP22 = target: T2, USP22 (UniProt Q9UPT9)
T2 sequence (whole entry): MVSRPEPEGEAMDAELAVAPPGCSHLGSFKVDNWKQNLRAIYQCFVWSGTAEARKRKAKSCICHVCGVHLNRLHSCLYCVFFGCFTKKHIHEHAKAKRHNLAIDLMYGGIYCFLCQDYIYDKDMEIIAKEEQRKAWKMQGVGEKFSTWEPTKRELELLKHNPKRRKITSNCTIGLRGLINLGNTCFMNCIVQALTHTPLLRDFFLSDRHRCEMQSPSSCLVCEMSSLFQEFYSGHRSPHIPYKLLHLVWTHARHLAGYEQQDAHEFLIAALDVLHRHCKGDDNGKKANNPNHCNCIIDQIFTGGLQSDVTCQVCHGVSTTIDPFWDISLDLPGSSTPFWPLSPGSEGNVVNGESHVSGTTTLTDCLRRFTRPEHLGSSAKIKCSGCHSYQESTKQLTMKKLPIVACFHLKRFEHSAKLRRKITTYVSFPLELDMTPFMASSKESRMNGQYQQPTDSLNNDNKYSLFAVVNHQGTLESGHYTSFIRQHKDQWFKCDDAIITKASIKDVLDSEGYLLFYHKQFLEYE
Summary of the method: as §1

USP24 = USP24 (UniProt Q9UPU5)
Sequence of USP24 (Q9UPU5 whole entry): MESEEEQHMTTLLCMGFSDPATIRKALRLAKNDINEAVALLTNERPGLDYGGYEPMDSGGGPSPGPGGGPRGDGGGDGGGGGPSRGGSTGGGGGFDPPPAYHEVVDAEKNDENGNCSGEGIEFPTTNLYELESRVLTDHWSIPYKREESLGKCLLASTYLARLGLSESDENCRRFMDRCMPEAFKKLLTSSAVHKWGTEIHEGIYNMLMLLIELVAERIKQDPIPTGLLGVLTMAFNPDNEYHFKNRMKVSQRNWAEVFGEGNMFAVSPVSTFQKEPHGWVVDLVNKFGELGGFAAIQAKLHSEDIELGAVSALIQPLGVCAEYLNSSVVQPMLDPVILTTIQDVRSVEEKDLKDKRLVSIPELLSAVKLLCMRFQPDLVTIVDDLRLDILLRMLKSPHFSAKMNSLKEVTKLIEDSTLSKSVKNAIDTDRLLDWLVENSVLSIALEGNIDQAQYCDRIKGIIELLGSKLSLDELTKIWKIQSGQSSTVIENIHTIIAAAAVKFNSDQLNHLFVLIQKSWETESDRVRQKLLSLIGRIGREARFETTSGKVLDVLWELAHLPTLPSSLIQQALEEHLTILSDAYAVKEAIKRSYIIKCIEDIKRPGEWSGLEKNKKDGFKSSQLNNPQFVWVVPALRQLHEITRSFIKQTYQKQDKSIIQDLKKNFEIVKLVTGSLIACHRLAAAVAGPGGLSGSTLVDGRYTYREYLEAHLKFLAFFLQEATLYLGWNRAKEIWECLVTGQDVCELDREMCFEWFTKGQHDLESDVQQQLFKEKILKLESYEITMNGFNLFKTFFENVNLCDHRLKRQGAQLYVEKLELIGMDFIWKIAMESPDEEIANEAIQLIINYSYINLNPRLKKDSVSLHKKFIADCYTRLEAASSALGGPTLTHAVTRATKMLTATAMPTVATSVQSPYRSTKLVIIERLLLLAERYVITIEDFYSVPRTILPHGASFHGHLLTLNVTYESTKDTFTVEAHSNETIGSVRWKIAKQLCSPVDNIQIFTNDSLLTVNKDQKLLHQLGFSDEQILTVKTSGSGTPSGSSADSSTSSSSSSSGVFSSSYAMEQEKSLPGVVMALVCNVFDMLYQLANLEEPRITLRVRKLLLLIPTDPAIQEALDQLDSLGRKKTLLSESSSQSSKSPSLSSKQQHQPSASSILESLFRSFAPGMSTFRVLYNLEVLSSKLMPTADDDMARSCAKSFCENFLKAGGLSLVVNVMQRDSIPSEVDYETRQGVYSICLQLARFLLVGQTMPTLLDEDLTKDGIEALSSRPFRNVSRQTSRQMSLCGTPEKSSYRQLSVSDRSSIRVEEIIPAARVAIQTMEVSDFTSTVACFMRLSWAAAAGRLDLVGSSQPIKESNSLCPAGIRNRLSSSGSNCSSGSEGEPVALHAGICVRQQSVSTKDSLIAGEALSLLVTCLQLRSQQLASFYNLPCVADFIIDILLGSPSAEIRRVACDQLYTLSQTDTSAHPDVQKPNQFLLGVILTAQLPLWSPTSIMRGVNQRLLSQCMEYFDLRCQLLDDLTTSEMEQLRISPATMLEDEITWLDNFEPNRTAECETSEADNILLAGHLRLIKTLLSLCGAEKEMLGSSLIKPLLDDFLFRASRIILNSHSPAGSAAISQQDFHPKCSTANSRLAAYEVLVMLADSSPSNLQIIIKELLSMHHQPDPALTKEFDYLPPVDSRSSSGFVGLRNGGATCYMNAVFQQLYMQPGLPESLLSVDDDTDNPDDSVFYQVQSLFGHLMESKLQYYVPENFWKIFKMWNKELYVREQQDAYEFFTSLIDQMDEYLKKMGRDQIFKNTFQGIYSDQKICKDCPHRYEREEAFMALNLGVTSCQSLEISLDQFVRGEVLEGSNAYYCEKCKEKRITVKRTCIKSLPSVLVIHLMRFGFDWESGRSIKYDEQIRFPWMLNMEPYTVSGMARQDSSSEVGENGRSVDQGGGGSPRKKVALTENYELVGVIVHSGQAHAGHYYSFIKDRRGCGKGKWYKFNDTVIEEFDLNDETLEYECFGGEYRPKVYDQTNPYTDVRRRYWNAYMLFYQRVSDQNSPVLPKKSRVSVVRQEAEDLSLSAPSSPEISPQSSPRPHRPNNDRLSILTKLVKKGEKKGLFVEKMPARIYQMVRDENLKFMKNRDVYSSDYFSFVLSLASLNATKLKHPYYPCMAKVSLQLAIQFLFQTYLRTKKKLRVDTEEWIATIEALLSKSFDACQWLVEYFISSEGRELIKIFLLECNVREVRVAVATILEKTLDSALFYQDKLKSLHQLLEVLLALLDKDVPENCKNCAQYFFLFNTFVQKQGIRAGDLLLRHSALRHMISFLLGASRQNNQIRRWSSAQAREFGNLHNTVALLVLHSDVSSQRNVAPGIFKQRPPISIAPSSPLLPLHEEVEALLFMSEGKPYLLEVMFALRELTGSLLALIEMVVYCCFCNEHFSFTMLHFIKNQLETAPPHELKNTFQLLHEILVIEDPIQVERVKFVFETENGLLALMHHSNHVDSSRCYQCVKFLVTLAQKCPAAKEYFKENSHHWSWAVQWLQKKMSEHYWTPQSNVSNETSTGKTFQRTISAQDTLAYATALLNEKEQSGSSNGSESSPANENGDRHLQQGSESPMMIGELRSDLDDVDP
Summary of the method: as §1

USP25 = target: T3, USP25 (UniProt Q9UHP3)
T3 sequence (whole entry): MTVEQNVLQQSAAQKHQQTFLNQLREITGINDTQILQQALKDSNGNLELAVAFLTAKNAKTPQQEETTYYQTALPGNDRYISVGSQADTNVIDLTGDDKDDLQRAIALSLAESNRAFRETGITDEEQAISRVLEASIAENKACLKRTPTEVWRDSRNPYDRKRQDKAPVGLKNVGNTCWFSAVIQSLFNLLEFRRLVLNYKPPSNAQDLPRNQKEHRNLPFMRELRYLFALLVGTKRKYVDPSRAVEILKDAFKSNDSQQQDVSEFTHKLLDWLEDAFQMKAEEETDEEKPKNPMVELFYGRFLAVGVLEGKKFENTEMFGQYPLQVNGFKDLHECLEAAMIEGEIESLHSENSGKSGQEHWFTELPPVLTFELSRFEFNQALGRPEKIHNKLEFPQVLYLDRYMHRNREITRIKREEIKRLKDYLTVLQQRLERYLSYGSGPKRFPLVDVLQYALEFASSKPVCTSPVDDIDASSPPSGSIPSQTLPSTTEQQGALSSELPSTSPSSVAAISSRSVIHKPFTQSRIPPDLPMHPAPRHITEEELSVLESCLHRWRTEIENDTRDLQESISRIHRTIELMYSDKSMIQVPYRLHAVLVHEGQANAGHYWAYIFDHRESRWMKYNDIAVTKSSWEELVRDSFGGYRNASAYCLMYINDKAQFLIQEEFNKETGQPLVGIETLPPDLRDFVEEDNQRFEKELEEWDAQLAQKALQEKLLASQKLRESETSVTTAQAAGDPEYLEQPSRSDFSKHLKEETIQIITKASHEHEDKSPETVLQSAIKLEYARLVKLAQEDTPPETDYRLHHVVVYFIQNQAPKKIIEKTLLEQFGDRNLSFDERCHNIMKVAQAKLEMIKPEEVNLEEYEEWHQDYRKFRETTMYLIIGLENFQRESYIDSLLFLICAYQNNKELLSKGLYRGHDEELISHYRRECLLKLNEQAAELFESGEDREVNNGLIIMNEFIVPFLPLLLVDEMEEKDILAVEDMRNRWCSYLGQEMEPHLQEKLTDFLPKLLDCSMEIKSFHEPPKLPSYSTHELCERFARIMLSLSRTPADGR
Summary of the method: as §1

USP28 = target: T4, USP28 (UniProt Q96RU2)
T4 sequence (whole entry): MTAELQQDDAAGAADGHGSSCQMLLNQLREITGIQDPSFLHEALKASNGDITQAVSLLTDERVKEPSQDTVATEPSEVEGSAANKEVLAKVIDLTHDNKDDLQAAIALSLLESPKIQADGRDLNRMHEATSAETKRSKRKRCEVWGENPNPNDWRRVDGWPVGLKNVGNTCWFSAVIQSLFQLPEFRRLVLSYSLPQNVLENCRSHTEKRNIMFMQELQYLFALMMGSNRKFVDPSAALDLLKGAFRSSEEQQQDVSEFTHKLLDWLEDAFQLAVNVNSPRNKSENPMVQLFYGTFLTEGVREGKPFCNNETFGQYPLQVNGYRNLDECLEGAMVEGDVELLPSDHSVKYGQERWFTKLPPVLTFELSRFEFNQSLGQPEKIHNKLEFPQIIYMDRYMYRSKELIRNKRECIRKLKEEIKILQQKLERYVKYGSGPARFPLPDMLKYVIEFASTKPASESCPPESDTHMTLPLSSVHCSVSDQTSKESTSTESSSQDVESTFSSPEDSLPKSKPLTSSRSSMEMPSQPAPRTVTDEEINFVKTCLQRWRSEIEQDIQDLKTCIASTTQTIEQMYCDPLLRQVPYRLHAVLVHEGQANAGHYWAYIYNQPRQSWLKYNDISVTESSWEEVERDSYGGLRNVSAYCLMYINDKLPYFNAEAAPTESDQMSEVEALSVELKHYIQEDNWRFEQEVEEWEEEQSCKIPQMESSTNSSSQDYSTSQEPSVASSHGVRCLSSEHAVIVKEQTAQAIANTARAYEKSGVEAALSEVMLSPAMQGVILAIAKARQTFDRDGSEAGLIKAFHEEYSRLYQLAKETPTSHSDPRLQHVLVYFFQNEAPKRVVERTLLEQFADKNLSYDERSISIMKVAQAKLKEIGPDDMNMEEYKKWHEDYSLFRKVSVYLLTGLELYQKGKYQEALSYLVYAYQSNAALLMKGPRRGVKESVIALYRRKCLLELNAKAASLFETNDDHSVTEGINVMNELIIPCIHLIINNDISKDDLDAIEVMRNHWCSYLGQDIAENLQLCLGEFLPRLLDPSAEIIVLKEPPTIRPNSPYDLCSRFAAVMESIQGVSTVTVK
Summary of the method: as §1

Measured: log2 ratio of Biotin-Ahx-Ub-VS probe labelling

Cc1cccc(C(CNC(=O)CCl)N2CCOCC2)c1.Cl (stereo not given)
inactive: USP19 0.101 | USP22 -0.00636 | USP24 0.135 | USP25 -0.355 | USP28 -0.0645
